# ATXN2 expr inh: reduces ATXN2 reporter expression in HEK-293 cells. HEK-293 ATXN2-luciferase reporter, luminescence, 24 h. Potency, µM (series often up to 57 µM), for the others: at the top dose activity change, negative = inhibition, most hits filed as inhibitors. actives 0.72% (n = 360,000). AID 1745845; also: potency is read from the fitted curve at half-maximal effect; % is scaled to controls: 0 for no effect and ±100 for the full control effect; nearly all actives have a fitted effect of over 55% in size
#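 ATXN2-luciferase reporter cells (luciferase flanked by upstream and downstream ATXN2 gene portions) were treated 24 h at 37 °C with compounds at up to 57 uM. SteadyGlo luminescence gave expression; GF-AFC fluorescence gave viability.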
# USP1 inh: inhibitors of human USP1/UAF1 deubiquitinase; O94782; recombinant USP1/UAF1, Ub-Rhodamine cleavage fluorescence; Potency, µM (doses to about 57.1 µM), for inactives: top-dose activity change, negative = inhibition, hits mostly inhibitors; actives 0.23% (n = 390,000); also: potency is read from the fitted curve at half-maximal effect; % is scaled to controls: 0 for no effect and ±100 for the full control effect; nearly all actives have a fitted effect of over 60% in size
#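 USP1/UAF1 complex (1 nM) preincubated 15 min at room temperature with compound, then Ub-Rho substrate (150 nM final) added. Kinetic fluorescence at 480/540 nm over 6 reads at 60 s intervals; 50 mM HEPES pH 7.8, 0.5 mM EDTA, 0.1 mg/ml BSA, 1 mM TCEP, 0.01% Tween-20.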
# IL-1B inflam inh: blocks inflammasome-driven IL-1 beta release. THP-1 LPS/ATP IL-1B secretion, AlphaLISA, 16 h; stronger effect = lower value. activity change, % at 57.5 µM. actives 4.7% (n = 360,000). AID 743279; in the data active = activity change below about -50%; inconclusive = mostly about -30% to -49%; also: % is scaled to controls: 0 for no effect and ±100 for the full control effect
#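 Secreted IL-1B measured by AlphaLISA bead assay after 16 h compound exposure of THP-1 cells; compounds (final up to 57.5 uM) added 1 h before LPS (250 ng/mL) and ATP (1.25 mM) stimulation; lower signal means less secretion.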
# ATXN viability: viability counter-screen for ATXN expression inhibitors; S2 cells (HEK-293 line with an ATXN2-luciferase reporter) viability, CellTiter-Fluor protease fluorescence, 24 h; Potency, µM (top dose mostly 56.7 µM), most hits filed as cytotoxic; actives 0.49% (n = 400,000); also: potency is read from the fitted curve at half-maximal effect; nearly all actives have a fitted effect of over 40% in size
# USP2a inh: USP2a (human) protease inhibition. O75604. USP2 core, Ub-CHOP2 coupled fluorogenic reporter, 485/531. Potency, µM (top dose mostly 38.3 µM), inactives show at the top dose activity change, negative = inhibition, hits mostly inhibitors. actives 0.01% (n = 330,000). AID 463254;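 also: potency is read from the fitted curve at half-maximal effect; plate controls were DMSO wells for no effect and full inhibition by NEM control for full effect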
# Target sequence (O75604 whole entry, looked up): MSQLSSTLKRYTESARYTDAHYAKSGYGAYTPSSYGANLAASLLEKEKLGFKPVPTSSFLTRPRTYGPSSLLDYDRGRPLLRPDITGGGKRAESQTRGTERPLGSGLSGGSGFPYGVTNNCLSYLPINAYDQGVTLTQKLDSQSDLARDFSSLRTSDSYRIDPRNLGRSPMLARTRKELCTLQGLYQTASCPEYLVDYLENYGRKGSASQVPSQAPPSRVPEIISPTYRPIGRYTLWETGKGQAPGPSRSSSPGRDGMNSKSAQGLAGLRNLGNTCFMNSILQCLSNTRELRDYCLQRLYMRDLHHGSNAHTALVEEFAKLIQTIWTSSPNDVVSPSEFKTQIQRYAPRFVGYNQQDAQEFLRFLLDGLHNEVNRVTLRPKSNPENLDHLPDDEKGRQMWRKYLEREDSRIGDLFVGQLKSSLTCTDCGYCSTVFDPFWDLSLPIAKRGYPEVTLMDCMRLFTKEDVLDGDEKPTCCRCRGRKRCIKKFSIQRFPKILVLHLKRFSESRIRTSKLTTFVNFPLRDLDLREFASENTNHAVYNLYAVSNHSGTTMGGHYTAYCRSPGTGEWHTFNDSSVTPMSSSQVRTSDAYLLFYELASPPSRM
#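 Deubiquitinase activity read as fluorescence (485/531 nm) after Ub-CHOP2 cleavage activates the enterokinase reporter on its substrate; USP2 core 10nM, Ub-CHOP2 and substrate 25nM each, 30min compound preincubation then 60min RT; data normalized to NEM, curves fitted.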
# Active calls of the source: *; i = inactive; ? = inconclusive; / = not tested or not shown; [ ] = another dose, or the depositor's remark. Sampled rows, rich in hits. Any-hit rate of the full collection: about 4.8%. Unless noted, calls follow the shape of the dose curve; as a rule, active = well fitted curve in the direction sought with a large enough effect; inconclusive = small, poorly fitted or top-dose-only effect, or another doubt; inactive = no such curve, though single readings can be large; an effect the other way counts as inactive or inconclusive.
SMILES,ATXN2 expr inh,USP1 inh,IL-1B inflam inh,ATXN viability,USP2a inh
COc1ccc(C(=O)Nc2ccc(Cl)cc2C(=O)NCc2ccco2)cc1OC,-4%,-19%,-58*,i,-6%
CCOc1ccc(CCN2C(=S)N([C@@H](Cc3ccccc3)CN3CCC[C@@H]3CN3C(=S)NC[C@@H]3Cc3ccc(O)cc3)C[C@@H]2CC(C)C)cc1,-13%,/,-20,i,/
O=C(c1ccco1)N1N=C(c2ccc(Br)cc2)CC1c1ccco1 (centres undefined),-1%,-29%,-67*,i,0%
COc1cc(OC)c(NC(=O)c2ccc3c(c2)N(Cc2ccc(C)cc2)CCS3)cc1Cl,0%,-20%,/,i,/
NS(=O)(=O)c1ccc(CNC(=S)Nc2cc(S(=O)(=O)N3CCOCC3)ccc2Cl)cc1,-10%,-11%,-15,i,/
COCc1ccc(CN2CCCC(CO)(Cc3ccccc3C)C2)o1 (centres undefined),-27%,1%,13,i,0%
Cc1[nH]c2ccccc2c1CN1CCC(Cc2ccccc2)CC1,-29%,-14%,-85*,i,-6%
Cc1ccc(S(=O)(=O)N2CCOCC2)cc1C(=O)Nc1ccc(N2CCCCCC2)cc1,9%,-4%,-53*,i,-5%
O=C(Nc1ccccc1Cl)C(Cl)C(=O)c1ccccc1 (centres undefined),-25%[11.3 µM],-24%,-68*,i,4%
O=C(Cn1cc(S(=O)(=O)N2CCN(c3ccccc3F)CC2)c2ccccc2c1=O)NCCCN1CCCCCC1,?,-22%,-61*,?,-1%
CSc1sc(C(=O)NCC2CC2)cc1S(=O)(=O)C(C)C,3%,-15%,-6,i,4%
CN(CCOc1ccccc1)C(=S)Nc1ccc(OC(F)F)cc1,1%,-22%,-58*,i,-1%
CC1(C)CC(=O)C(C(C2=C(O)CC(C)(C)CC2=O)c2ccc(Br)s2)C(=O)C1 (centres undefined),?,-9%,-96*,?,2%
CCCn1nc(NC(=O)c2ccccn2)c2cc3cc(C)ccc3nc21,10%,-14%,-63*,i,2%
CN(Cc1ncc[nH]1)Cc1cn(-c2ccccc2)nc1-c1ccc2c(c1)OCO2,-27%,-17%,?,?,0%
COc1cccc(CN2CCOc3ccc(CN4C[C@@H](C)O[C@@H](C)C4)cc3C2)c1OC,/,/,/,i,/
CC(C)n1ncc2c(C(=O)Nc3cccc(C#N)c3)cc(C3CC3)nc21,?,-26%,-58*,?,3%
CSc1cccc(NC(=O)/C=C/c2ccccc2)c1,53%,-20%,-63*,i,2%
CC(C)CCN(C(=S)Nc1cccc(F)c1)C1CCN(C(C)C)CC1,/,?,-92*,i,9%
Cn1cnc2c(F)c(Nc3ccc(Br)cc3F)c(C(=O)NOCCO)cc21,14%,/,/,/,/
CN(Cc1ccc(OC(F)F)cc1)C(=O)/C=C/c1ccc(S(=O)(=O)N2CCOCC2)cc1,-31%,-20%,-66*,i,2%
O=C(Nc1ccc(F)cc1F)C1CCCN(c2ncnc3c2nc2n3CCCCC2)C1 (centres undefined),4%,-10%,-55*,i,2%
Cc1ccc(CSCc2ccc(C(=O)NCCC(C)C)o2)cc1,6%,-10%,-66*,i,2%
CC(=O)Nc1ccc(NC(=O)CCS(=O)(=O)c2ccc3c(c2)CC(=O)N3C)cc1,8%,-4%,/,i,/
COC(=O)c1cc2oc3ccccc3c2n1CC(=O)Nc1ccc(OC)c(OC)c1,5%,-24%,/,i,/
SMILES,ATXN2 expr inh,USP1 inh,IL-1B inflam inh,ATXN viability,USP2a inh
Cc1ccc(C(=O)N2CCN(c3ccc(NC(=O)COc4ccccc4C)cc3)CC2)cc1,-34%,-1%,-64*,i,-4%
COc1cc(-c2nc(-c3ccc(NC(=O)c4ccc5c(c4)OCO5)cc3)no2)cc(OC)c1OC,?,-10%,?,32µM*,1%
O=c1cc(-c2ccc(O)cc2)oc2c1ccc1ccccc12,8%,-22%,-59*,i,0%
CCc1cccc(NC(=O)C(Cc2ccccc2)NS(=O)(=O)c2ccc3c(c2)c(=O)n(C)c(=O)n3C)c1 (centres undefined),-32%,-7%,/,i,/
COc1ccc(C)c2sc(N(CCN(C)C)C(=O)c3ccc4ccccc4c3)nc12,-32%,-13%,-54*,i,1%
O=S1(=O)CC(N2CC=CC2)CN1Cc1cn(Cc2cccc(C(F)(F)F)c2)nn1 (centres undefined),5%,/,7,i,/
CC(C)c1onc(C(=O)N2CCN(c3ccccc3)CC2)c1[N+](=O)[O-],-1%,-28%,-7,i,-3%
Cc1cc(C)n(-c2nc(N(c3ccccc3)c3ccccc3)nc(-n3nc(C)cc3C)n2)n1,10µM*,-18%,-84*,8.9µM*,-1%
c1cc(-c2cnn3cc(-c4ccc(OCCN5CCCCC5)cc4)cnc23)ccn1,3.9µM*,/,/,/,/
Cc1noc2ncnc(Sc3ccc(Br)cc3)c12,-11%,-11%,-101*,i,1%
CCN(CC)C(=O)Nc1ccc(OCC(O)CNC(C)(C)C)c(C(C)=O)c1 (centres undefined),5%,/,/,i,/
COC(=O)C1CCN(Cc2ccc3c(c2)CN(C(=O)c2ccnn2C)CCO3)CC1,/,/,/,i,/
O=c1cc(-c2ccc(O)cc2)oc2ccc3ccccc3c12,-85%,-22%,-22,i,-3%
Cc1ccc2c(c1)/C(=N/OS(=O)(=O)c1ccccc1)CCS2,3%,-20%,18,i,/
S=c1[nH]c2ccccc2n1CCc1ccncc1,11%,-1%,-61*,i,/
C[C@H](CO)N1C[C@H](C)[C@@H](CN(C)S(=O)(=O)c2ccc(F)cc2)Oc2c(NC(=O)NC3CCCCC3)cccc2C1=O,-11%,-17%,-56*,?,0%
CSc1cccc(NS(=O)(=O)c2ccc3[nH]cc(C(=O)N4CCCC4)c(=O)c3c2)c1,17%,-4%,/,i,/
COc1ccc(NC(=O)CN(C)C(=O)c2ccccc2OCC(=O)Nc2cccc(C(F)(F)F)c2)cc1,-9%,-10%,-3,i,0%
Cc1cccc(CS(=O)(=O)c2ncc(Cl)c(C(=O)NCc3ccccc3)n2)c1,/,-12%,-97*,/,2%
CCN1C(C(=O)c2ccccc2)=C(OC(=O)COc2ccc(C)cc2)c2ccccc2S1(=O)=O,/,-1%,/,/,/
COc1cc(=O)n2c(c1C(=O)NCc1ccc3c(c1)OCO3)CCN(C(=O)c1cccc(F)c1)CC2,/,/,/,i,/
Cc1ccc(N(Cc2ccccc2)C(=O)c2cccc(S(=O)(=O)N3CCOCC3)c2)cc1,-11%,-5%,2,i,-2%
COc1ccccc1CNc1nc(NC(C)C)nc2ccsc12,0%,/,-98*,i,/
